# Measurements as given in the supplement of paper PMC8007513.
# Structures can show the parent of a compound that is named as a salt. ± gives the standard error. The whole screen tested about 1,300 compounds, of which about 130 (10%) showed an effect of 50% or more. Many of the other results were omitted from the sample, so strong results are more common in it than they were.
# Test system: Trichoderma virens ATCC 9645
# Test: growth yield (OD600) with compound + IPBC relative to untreated control; higher = less growth inhibition
# Conditions: compound concentration: 100 uM, IPBC concentration: 200 ng/ml
# Procedure, shortened: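 Trichoderma virens ATCC 9645 spores from 7-day potato dextrose agar plates were suspended in potato dextrose broth at 15,000 spores ml^−1. Aliquots of 100 μl with library compounds at 100 μM final, with or without a co-applied biocide at 200 ng ml^−1, were grown in 96-well plates at 30 °C. OD600 was read at 40 h and 72 h on a BioTek EL800. Growth is expressed relative to the control without either agent, as means of duplicate screens.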
Compound,growth yield (40 h) [%],growth yield (72 h) [%]
N=C(NCCCCCCNC(=N)NC(=N)Nc1ccc(Cl)cc1)NC(=N)Nc1ccc(Cl)cc1 [Chlorhexidine] + CCCCNC(=O)OCC#CI [3-iodo-2-propynyl butylcarbamate (IPBC)],4.61 ± 0.16,3.67 ± 0.32
CCCN(CCC)S(=O)(=O)c1ccc(C(=O)O)cc1 [Probenecid] + CCCCNC(=O)OCC#CI [3-iodo-2-propynyl butylcarbamate (IPBC)],81.5 ± 4.9,86.1 ± 0.73
CN[C@@H]1[C@@H](O[C@H]2O[C@H](CO)[C@@H](N)[C@H](O)[C@H]2O)OC2C[C@@H](N)[C@@H](O[C@H]3[C@H](O)[C@@H](O)[C@H](N)C[C@@H]3N)OC2[C@@H]1O (some centres not stated) [Apramycin] + CCCCNC(=O)OCC#CI [3-iodo-2-propynyl butylcarbamate (IPBC)],96.6 ± 4.1,97.1 ± 1.5
CN(C)c1cc(NC(=O)CNC(C)(C)C)c(O)c2c1C[C@H]1C[C@H]3[C@H](N(C)C)C(O)=C(C(N)=O)C(=O)[C@@]3(O)C(O)=C1C2=O [Tigecycline] + CCCCNC(=O)OCC#CI [3-iodo-2-propynyl butylcarbamate (IPBC)],80.7 ± 3.5,79 ± 2
COc1cc2c(c(OC)c1OC)-c1ccc(OC)c(=O)cc1[C@@H](NC(C)=O)CC2 [Colchicine] + CCCCNC(=O)OCC#CI [3-iodo-2-propynyl butylcarbamate (IPBC)],88.5 ± 6.8,92.9 ± 1.7
O=C(O)Cc1ccc(-c2ccccc2)cc1 [Felbinac] + CCCCNC(=O)OCC#CI [3-iodo-2-propynyl butylcarbamate (IPBC)],56.2 ± 4.1,91.9 ± 4.6
CCN(CC)C(=S)SSC(=S)N(CC)CC [Disulfiram] + CCCCNC(=O)OCC#CI [3-iodo-2-propynyl butylcarbamate (IPBC)],33.7 ± 3.8,92.4 ± 1.6
CCCNC(=O)NS(=O)(=O)c1ccc(Cl)cc1 [Chlorpropamide] + CCCCNC(=O)OCC#CI [3-iodo-2-propynyl butylcarbamate (IPBC)],93.7 ± 4.1,102 ± 2.2
CCCN(CCC)CCc1cccc2c1CC(=O)N2 [Ropinirole hydrochloride] + CCCCNC(=O)OCC#CI [3-iodo-2-propynyl butylcarbamate (IPBC)],84.8 ± 1.3,90.61 ± 0.42
OC(c1cc(C(F)(F)F)nc2c(C(F)(F)F)cccc12)C1CCCCN1 (configuration not stated) [Mefloquine hydrochloride] + CCCCNC(=O)OCC#CI [3-iodo-2-propynyl butylcarbamate (IPBC)],74.8 ± 4,103 ± 3.4
CC(C)C[C@H](CN)CC(=O)O [Pregabalin] + CCCCNC(=O)OCC#CI [3-iodo-2-propynyl butylcarbamate (IPBC)],85.3 ± 0.79,89.14 ± 0.21
NC(=O)N1c2ccccc2C=Cc2ccccc21 [Carbamazepine] + CCCCNC(=O)OCC#CI [3-iodo-2-propynyl butylcarbamate (IPBC)],92.8 ± 1.9,93.8 ± 1.1
C=CCC1(CC(C)C)C(=O)NC(=O)NC1=O [Butalbital] + CCCCNC(=O)OCC#CI [3-iodo-2-propynyl butylcarbamate (IPBC)],85.6 ± 1.4,93.2 ± 0.94
O=C(OCCOCCO)c1ccccc1Nc1cccc(C(F)(F)F)c1 [Etofenamate] + CCCCNC(=O)OCC#CI [3-iodo-2-propynyl butylcarbamate (IPBC)],59.2 ± 1.4,94.4 ± 2.1
CC(C)NC(=N)NC(=N)Nc1ccc(Cl)cc1 [Proguanil hydrochloride] + CCCCNC(=O)OCC#CI [3-iodo-2-propynyl butylcarbamate (IPBC)],92.8 ± 2.2,104 ± 1.8
O=C(O)c1ccccc1Nc1cccc(C(F)(F)F)c1 [Flufenamic acid] + CCCCNC(=O)OCC#CI [3-iodo-2-propynyl butylcarbamate (IPBC)],29.1 ± 2.1,59.05 ± 0.32
O=C(O)CCc1nc(-c2ccccc2)c(-c2ccccc2)o1 [Oxaprozin] + CCCCNC(=O)OCC#CI [3-iodo-2-propynyl butylcarbamate (IPBC)],72.7 ± 4.5,85.47 ± 0.73
COC1=C(OC)C(=O)C(CCCCCCCCCCO)=C(C)C1=O [Idebenone] + CCCCNC(=O)OCC#CI [3-iodo-2-propynyl butylcarbamate (IPBC)],49.1 ± 8.1,73.9 ± 4.5
N=C(N)NC(=N)NCCc1ccccc1 [Phenformin hydrochloride] + CCCCNC(=O)OCC#CI [3-iodo-2-propynyl butylcarbamate (IPBC)],86.25 ± 0.48,92 ± 2.4
CCCc1nc(C(C)(C)O)c(C(=O)O)n1Cc1ccc(-c2ccccc2-c2nnn[nH]2)cc1 [Olmesartan] + CCCCNC(=O)OCC#CI [3-iodo-2-propynyl butylcarbamate (IPBC)],107 ± 1.3,104 ± 1.4
Nc1nc(/C(=C/CC(=O)O)C(=O)N[C@@H]2C(=O)N3C(C(=O)O)=CCS[C@H]23)cs1 [Ceftibuten] + CCCCNC(=O)OCC#CI [3-iodo-2-propynyl butylcarbamate (IPBC)],92.4 ± 4.8,94 ± 3.1
O=C(O)Cc1sc(-c2ccccc2)nc1-c1ccc(Cl)cc1 [Fentiazac] + CCCCNC(=O)OCC#CI [3-iodo-2-propynyl butylcarbamate (IPBC)],25.4,77.1 ± 16
CCn1cc(C(=O)O)c(=O)c2cc(F)c(N3CCNC(C)C3)c(F)c21 (configuration not stated) [Lomefloxacin hydrochloride] + CCCCNC(=O)OCC#CI [3-iodo-2-propynyl butylcarbamate (IPBC)],87.4 ± 8.3,96.3 ± 6.5
NC[C@@H]1O[C@H](O[C@H]2[C@@H](O)[C@H](O[C@@H]3[C@@H](O)[C@H](N)C[C@H](N)[C@H]3O[C@H]3O[C@H](CO)[C@@H](O)[C@H](O)[C@H]3N)O[C@@H]2CO)[C@H](N)[C@@H](O)[C@@H]1O [Paromomycin sulfate] + CCCCNC(=O)OCC#CI [3-iodo-2-propynyl butylcarbamate (IPBC)],84 ± 7.2,86.5 ± 2.2
COc1ccc([C@@H]2Sc3ccccc3N(CCN(C)C)C(=O)[C@@H]2OC(C)=O)cc1 [Diltiazem hydrochloride] + CCCCNC(=O)OCC#CI [3-iodo-2-propynyl butylcarbamate (IPBC)],80.85 ± 0.48,88.4 ± 2.2
O=C(O)c1cccnc1Nc1cccc(C(F)(F)F)c1 [Niflumic acid] + CCCCNC(=O)OCC#CI [3-iodo-2-propynyl butylcarbamate (IPBC)],63.9 ± 2.9,85.2 ± 3.1
